Test systems include SK-MEL-2 melanoma; EKVX NSCLC; SN12C renal; TK-10 renal; ACHN renal; CAKI-1 renal; A498 renal; CCRF-CEM leukemia; MOLT-4 leukemia; SR leukemia; OVCAR-8 ovarian; OVCAR-5 ovarian; OVCAR-4 ovarian; SK-OV-3 ovarian; IGROV1 ovarian; OVCAR-3 ovarian; HS 578T breast; NCI/ADR-RES ovarian; RPMI-8226 leukemia.
Assay in all cases: NCI-60 one-dose screen, 48 h (100 = growth as untreated, 0 = no growth, -100 = all killed)
Settings in all cases: 10 µM unless noted

This is part of a sample that, as a whole, favours compounds with a hit. Of some 83,000 tested, about 20% had one in any assay.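 Treatment: one concentration, 48 hours, 96-well format. Scoring: percent growth, with anything below 10 considered active.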 Values without a mark were called inactive. Activity calls are given as the source filed them.

As for `C/C(=C(/c1ccccc1)c1ccc(N2C(=O)c3cccc4c(N5CCN(C)CC5)ccc(c34)C2=O)cc1)c1ccccc1`, the growth in the assay on SK-MEL-2 melanoma is 116%; with EKVX NSCLC, 62.4%; in the assay with SN12C renal, 77.2%; with TK-10 renal it was 114%; in the assay on ACHN renal it was 89.5%; with CAKI-1 renal it was 86.7%. Further, the growth in the assay with A498 renal was 86.3%; in the assay with CCRF-CEM leukemia it was 58%; in the assay with MOLT-4 leukemia, 54.3%; in the assay with SR leukemia it was -9.19% (active); in the assay on OVCAR-8 ovarian, 83%; in the assay on OVCAR-5 ovarian, 91.9%. The growth is 56.6% with OVCAR-4 ovarian; 106% with SK-OV-3 ovarian; 69% in the assay with IGROV1 ovarian; 82.7% in the assay with OVCAR-3 ovarian; 97.9% in the assay on HS 578T breast; 84.9% in the assay on NCI/ADR-RES ovarian.
For `O=C1c2cccc3cccc(c23)C(=O)N1Nc1nc(NC2CCCCC2)nc(N2CCOCC2)n1`, the growth was 109% in the assay on SK-MEL-2 melanoma; 90% in the assay on EKVX NSCLC; 93.9% in the assay on SN12C renal; 129% with TK-10 renal; 89.7% with ACHN renal; 76.5% in the assay on CAKI-1 renal. The growth in the assay with A498 renal is 127%; with CCRF-CEM leukemia, 90.1%; in the assay on MOLT-4 leukemia it was 90%; in the assay on SR leukemia it was 91%; in the assay on OVCAR-8 ovarian, 99%; in the assay with OVCAR-5 ovarian, 95.6%. For the same molecule, the growth with OVCAR-4 ovarian is 106%; in the assay on SK-OV-3 ovarian, 95.7%; with OVCAR-3 ovarian, 103%; with HS 578T breast, 99.4%; in the assay on NCI/ADR-RES ovarian, 99.8%.
For `O=C(N/N=C/[C@H](O)[C@H](O)[C@H](O)CO)c1ccc(NC(=O)c2cccnc2)cc1`, the growth in the assay with SK-MEL-2 melanoma is 118%; in the assay on EKVX NSCLC, 105%; with SN12C renal, 94.5%; with TK-10 renal it was 104%; in the assay with ACHN renal it was 109%; in the assay with CAKI-1 renal, 94.1%. Also, the growth in the assay on A498 renal was 99.3%; in the assay with CCRF-CEM leukemia, 99.2%; in the assay on MOLT-4 leukemia it was 109%; with SR leukemia it was 99.9%; with OVCAR-8 ovarian, 102%; in the assay with OVCAR-5 ovarian it was 102%. In addition, the growth is 110% in the assay on OVCAR-4 ovarian; 110% in the assay on SK-OV-3 ovarian; 107% in the assay on IGROV1 ovarian; 118% in the assay with OVCAR-3 ovarian; 98.4% in the assay with HS 578T breast; 109% with NCI/ADR-RES ovarian.
As to `c1ccc(Cc2nn3cc(-c4ccccc4)nc3s2)cc1`, the growth was 97% with SK-MEL-2 melanoma; 95.9% in the assay with EKVX NSCLC; 103% with SN12C renal; 89.5% with TK-10 renal; 106% in the assay on ACHN renal; 98.7% in the assay on CAKI-1 renal. Moreover, the growth was 96.5% in the assay on A498 renal; 102% in the assay on CCRF-CEM leukemia; 93.9% in the assay with MOLT-4 leukemia; 98.3% in the assay on RPMI-8226 leukemia; 109% in the assay on OVCAR-5 ovarian; 106% in the assay with OVCAR-4 ovarian. The growth is 112% with SK-OV-3 ovarian; 106% in the assay on IGROV1 ovarian; 105% in the assay on OVCAR-3 ovarian; 115% with HS 578T breast; 102% with NCI/ADR-RES ovarian.
For the molecule `COC(=O)C(Cc1ccccc1)NC(=O)NC(=O)NC(=O)CI` (centres undefined), the growth in the assay on SK-MEL-2 melanoma was 94.9%; in the assay on EKVX NSCLC it was 103%; with SN12C renal, 17.2%; in the assay on TK-10 renal, 75.9%; in the assay on ACHN renal, 75.7%; in the assay on CAKI-1 renal, -69.3% (active). Besides, the growth with A498 renal is 124%; in the assay on CCRF-CEM leukemia, -50.8% (active); with MOLT-4 leukemia, -30.7% (active); in the assay with SR leukemia, -41.6% (active); with OVCAR-8 ovarian, 81.8%; in the assay with OVCAR-5 ovarian, 95.9%. Moreover, the growth in the assay with OVCAR-4 ovarian was 57.7%; with SK-OV-3 ovarian, 112%; in the assay on OVCAR-3 ovarian, -49.2% (active); in the assay with HS 578T breast it was 111%; in the assay with NCI/ADR-RES ovarian, 71.5%.
With `O=C(COc1ccc(/C=C2\Cc3ccc(Cl)cc3C2=O)cc1)Nc1nc2ccccc2s1`, the growth was 122% in the assay with SK-MEL-2 melanoma; 117% with EKVX NSCLC; 102% in the assay with SN12C renal; 151% with TK-10 renal; 94.2% in the assay on ACHN renal; 92.3% with CAKI-1 renal. The growth was 130% in the assay on A498 renal; 73.5% with CCRF-CEM leukemia; 69.8% with MOLT-4 leukemia; 75.5% with SR leukemia; 93.1% in the assay with RPMI-8226 leukemia; 108% in the assay on OVCAR-5 ovarian. Moreover, the growth with OVCAR-4 ovarian is 109%; in the assay on SK-OV-3 ovarian, 104%; in the assay with IGROV1 ovarian, -61.5% (active); with OVCAR-3 ovarian, 104%; in the assay on HS 578T breast, 91%; in the assay with NCI/ADR-RES ovarian, 99.2%.
On to `CCOC(=O)c1c(C)oc2ncnc(N3CCN(C(=O)COc4ccc(C(C)(C)C)cc4)CC3)c12`, for which the growth is 93.7% in the assay with SK-MEL-2 melanoma; 74% in the assay with EKVX NSCLC; 82.7% with SN12C renal; 94.1% in the assay with TK-10 renal; 85.9% in the assay with ACHN renal; 84.3% in the assay with CAKI-1 renal. Moreover, the growth with A498 renal was 82%; in the assay on CCRF-CEM leukemia it was 76.2%; in the assay on MOLT-4 leukemia, 59.1%; in the assay on RPMI-8226 leukemia it was 44.9%; in the assay on OVCAR-8 ovarian, 81.5%; in the assay with OVCAR-5 ovarian, 96.8%. Besides, the growth with OVCAR-4 ovarian was 74.4%; in the assay on SK-OV-3 ovarian it was 85.4%; in the assay on IGROV1 ovarian, 73.7%; in the assay on OVCAR-3 ovarian it was 98.4%; with HS 578T breast it was 78.8%; in the assay with NCI/ADR-RES ovarian it was 73.6%.
Regarding `Cc1nc2ccccc2c(/C=C/c2ccc(Cl)cc2)c1C(=O)/C=C/c1cccs1`, the growth with SK-MEL-2 melanoma is 90.9%; in the assay on EKVX NSCLC, 80.9%; with SN12C renal, 72%; in the assay on TK-10 renal it was 125%; with ACHN renal it was 78.3%; in the assay on CAKI-1 renal, 46.2%. The growth was 40.9% with A498 renal; 59.6% with CCRF-CEM leukemia; 54.7% in the assay on MOLT-4 leukemia; 53.4% in the assay on RPMI-8226 leukemia; 74.9% in the assay with OVCAR-8 ovarian; 92.6% in the assay on OVCAR-5 ovarian. Moreover, the growth is 60.7% in the assay with OVCAR-4 ovarian; 78.5% in the assay with SK-OV-3 ovarian; 46.6% with IGROV1 ovarian; 82.2% in the assay with OVCAR-3 ovarian; 86.7% in the assay with HS 578T breast; 80.7% in the assay on NCI/ADR-RES ovarian.
Consider `Cc1ccc(C(=O)NN2C(=O)CSC2c2cccc([N+](=O)[O-])c2)cn1` (centres undefined), for which the growth with SK-MEL-2 melanoma was 100%; in the assay on EKVX NSCLC, 98.7%; with SN12C renal, 96.6%; in the assay with TK-10 renal, 98.3%; in the assay with ACHN renal it was 92.2%; with CAKI-1 renal, 79.5%. Also, the growth in the assay on A498 renal was 100%; in the assay on CCRF-CEM leukemia, 90.8%; in the assay on MOLT-4 leukemia it was 105%; in the assay with SR leukemia, 109%; with RPMI-8226 leukemia it was 82.7%; with OVCAR-5 ovarian, 94.7%. Besides, the growth in the assay on OVCAR-4 ovarian was 95%; in the assay with SK-OV-3 ovarian it was 114%; in the assay on IGROV1 ovarian it was 73.3%; in the assay with OVCAR-3 ovarian, 92.9%; in the assay with HS 578T breast it was 124%; in the assay with NCI/ADR-RES ovarian, 95.2%.

The values above are taken from PubChem BioAssay (NCI).
